In PubChem BioAssay (Tox21):
Where “and” joins values, the source holds several entries; their conditions need not be identical. Identical values can stand only once. Results filed as inconclusive are left out. A call without a number means that no potency is given here. Some structures have more than one record in an assay (separate samples or runs), and their calls can disagree. Calls of active or inactive are those of the source. Unless noted, calls follow the shape of the dose curve; as a rule, active = well fitted curve in the direction sought with a large enough effect in the repeat runs; inconclusive = weak or mixed curves; inactive = no such curve, though single readings can be large; an effect the other way counts as inactive or inconclusive.

Experiments:
[1] = qHTS assay to identify aromatase inhibitors - cell viability counter screen (AID 743084);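 also: cells stimulated with testosterone during compound exposure; nearly all actives have a fitted effect of over 55% in size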; also: potency is read from the fitted curve at half-maximal effect
[2] = target: Aryl hydrocarbon receptor (Homo sapiens) (UniProt P35869); assay: qHTS assay to identify small molecule that activate the aryl hydrocarbon receptor (AhR) signaling pathway (AID 743085); also: nearly all actives have a fitted effect of over 15% in size; also: potency is read from the fitted curve at half-maximal effect;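 as to activation: HG2L7.5c1 human HepG2 liver cells with stably integrated DRE-driven firefly reporter; series mostly up to about 70 µM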
Aryl hydrocarbon receptor (Homo sapiens), sequence (P35869 whole entry, looked up): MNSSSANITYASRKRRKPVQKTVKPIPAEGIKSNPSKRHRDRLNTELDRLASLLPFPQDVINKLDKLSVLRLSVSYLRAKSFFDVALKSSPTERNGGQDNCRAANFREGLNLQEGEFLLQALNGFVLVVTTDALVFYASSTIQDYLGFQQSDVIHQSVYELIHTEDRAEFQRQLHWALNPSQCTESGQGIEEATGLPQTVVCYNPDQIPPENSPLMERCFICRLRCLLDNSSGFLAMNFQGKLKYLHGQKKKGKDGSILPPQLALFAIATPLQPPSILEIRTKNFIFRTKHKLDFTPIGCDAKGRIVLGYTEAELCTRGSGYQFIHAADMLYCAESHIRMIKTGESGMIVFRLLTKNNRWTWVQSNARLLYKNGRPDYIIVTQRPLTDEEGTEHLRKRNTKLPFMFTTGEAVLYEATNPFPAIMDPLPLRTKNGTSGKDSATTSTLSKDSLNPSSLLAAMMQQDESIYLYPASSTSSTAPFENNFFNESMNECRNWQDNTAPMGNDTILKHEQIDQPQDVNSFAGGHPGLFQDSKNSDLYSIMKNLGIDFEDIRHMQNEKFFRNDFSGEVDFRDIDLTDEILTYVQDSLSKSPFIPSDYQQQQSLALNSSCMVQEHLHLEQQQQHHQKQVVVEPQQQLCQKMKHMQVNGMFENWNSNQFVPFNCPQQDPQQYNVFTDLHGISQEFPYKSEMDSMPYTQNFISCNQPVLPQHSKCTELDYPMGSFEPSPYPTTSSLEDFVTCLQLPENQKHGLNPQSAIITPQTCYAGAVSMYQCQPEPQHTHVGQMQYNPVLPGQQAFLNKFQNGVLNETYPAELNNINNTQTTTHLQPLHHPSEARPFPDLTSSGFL
Outline: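 Luminescence read-out: ONE-Glo reagent, 30 min at room temperature, in HG2L7.5c1 HepG2 reporter cells treated 24 h at 37C. Viability was measured beforehand by CellTiter-Fluor fluorescence after 30 min at 37C.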

[3] = qHTS assay to identify small molecule that activate the aryl hydrocarbon receptor (AhR) signaling pathway - cell viability counter screen (AID 743086); also: nearly all actives have a fitted effect of over 45% in size; also: potency is read from the fitted curve at half-maximal effect
Outline: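 Cytotoxicity counter screen: CellTiter-Fluor signal (30 min, 37 C) in 4000 HepG2 cells/well carrying the DRE-luciferase reporter, following 24 h compound exposure at 37 C.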

[4] = qHTS assay to identify small molecule antagonists of the peroxisome proliferator-activated receptor gamma (PPARg) signaling pathway - cell viability counter screen (AID 743194); also: nearly all actives have a fitted effect of over 55% in size; also: potency is read from the fitted curve at half-maximal effect
Outline: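 Viability was measured as CellTiter-Glo luminescence in GeneBLAzer PPARg UAS-bla HEK293H cells. These cells had been exposed 17 h at 37 C to compounds together with rosiglitazone at 50 nM final, with the beta-lactamase readout taken in the same wells.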

[5] = qHTS assay for small molecule agonists of the antioxidant response element (ARE) signaling pathway - cell viability counter screen (AID 743203; calls by dose curve; also: nearly all actives have a fitted effect of over 55% in size)
Outline: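 Measured in the same wells as the beta-lactamase ARE reporter, this read-out is CellTiter-Glo luminescence from HepG2 ARE-bla cells given compounds for 16 hrs.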

[6] = qHTS assay for small molecule activators of the heat shock response signaling pathway - cell viability counter screen (AID 743209); also: nearly all actives have a fitted effect of over 50% in size
Outline: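 Same-well multiplex: after 2.5 h room-temperature incubation with LiveBLAzer B/G substrate and fluorescence reading, CellTiter-Glo reagent was added to HSE-bla HeLa cells that had received compound for 5 h at 37 C; luminescence read after 30 min.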

[7] = qHTS assay to identify small molecule agonists of the peroxisome proliferator-activated receptor delta (PPARd) signaling pathway - cell viability counter screen (AID 743211); also: nearly all actives have a fitted effect of over 55% in size; also: potency is read from the fitted curve at half-maximal effect
Outline: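 Read-out: CellTiter-Glo luminescence, 30 min RT, measured in the same wells as the beta-lactamase reporter. Cells: GeneBLAzer PPAR delta UAS-bla HEK293H, 3000 cells/well, compound exposure 17 h at 37C.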

[8] = qHTS assay to identify small molecule antagonists of the peroxisome proliferator-activated receptor delta (PPARd) signaling pathway - cell viability counter screen (AID 743213); also: nearly all actives have a fitted effect of over 50% in size
Outline: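 Same-well viability: cells pre-incubated 5 h, dosed with compound plus 300 nM L165041, kept 17 h at 37 C, FRET substrate 2 h RT, then CellTiter-Glo 30 min RT and luminescence.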

[9] = qHTS assay to identify small molecule agonists of the farnesoid-X-receptor (FXR) signaling pathway - cell viability counter screen (AID 743218); also: nearly all actives have a fitted effect of over 45% in size; also: potency is read from the fitted curve at half-maximal effect
Outline: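 Readout: CellTiter-Glo luminescence, 30 min RT, multiplexed after the FXR-bla FRET reading. HEK 293T FXR-UAS-bla cells received compound 5 h post-plating and were incubated 16 h at 37 C.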

[10] = qHTS assay to identify small molecule antagonists of the farnesoid-X-receptor (FXR) signaling pathway - cell viability counter screen (AID 743221; active = well fitted cell-killing curve with a large enough effect in the repeat runs, not every such curve was filed as active; also: nearly all actives have a fitted effect of over 50% in size; also: potency is read from the fitted curve at half-maximal effect)
Outline: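 HEK 293T FXR-bla cells, 5 h pre-incubation; compound + CDCA 50 uM final, 16 h, 37 C; beta-lactamase FRET read first, then CellTiter-Glo luminescence, 30 min RT.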

[11] = qHTS assay for small molecule agonists of the antioxidant response element (ARE) signaling pathway (AID 743202; active = well fitted activation curve with a large enough effect in the signal ratio in the repeat runs, not every such curve was filed as active; the % refers to the signal ratio; also: potency is read from the fitted curve at half-maximal effect)
Outline: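 Beta-lactamase reporter activity, read as fluorescence intensity, reflects ARE/Nrf2 pathway induction in HepG2 cells after 16 h compound exposure at 37 C; substrate loading was 2 h at room temperature.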

[12] = target: Peroxisome proliferator-activated receptor delta (Homo sapiens) (UniProt Q03181); assay: qHTS assay to identify small molecule agonists of the peroxisome proliferator-activated receptor delta (PPARd) signaling pathway (AID 743212; calls by dose curve)
Peroxisome proliferator-activated receptor delta (Homo sapiens), sequence (Q03181 whole entry, looked up): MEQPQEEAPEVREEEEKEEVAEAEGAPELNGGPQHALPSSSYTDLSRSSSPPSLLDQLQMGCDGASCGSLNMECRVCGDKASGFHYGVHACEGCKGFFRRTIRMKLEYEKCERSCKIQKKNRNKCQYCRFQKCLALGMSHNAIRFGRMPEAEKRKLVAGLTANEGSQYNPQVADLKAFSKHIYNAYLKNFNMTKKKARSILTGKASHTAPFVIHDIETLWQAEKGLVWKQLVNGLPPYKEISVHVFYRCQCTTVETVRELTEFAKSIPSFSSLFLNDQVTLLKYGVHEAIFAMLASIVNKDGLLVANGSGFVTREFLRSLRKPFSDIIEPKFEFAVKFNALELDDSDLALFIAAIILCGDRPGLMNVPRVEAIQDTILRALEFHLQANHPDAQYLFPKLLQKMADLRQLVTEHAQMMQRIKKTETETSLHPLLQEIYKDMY
Outline: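 Steps: seed PPARd-bla HEK293H cells; incubate 5 h, 37 C, 5% CO2; add compounds in DMSO; incubate, 37 C; add LiveBLAzer B/G FRET substrate; hold 2 h at room temperature; measure fluorescence.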

[13] = target: Peroxisome proliferator-activated receptor delta (Homo sapiens) (UniProt Q03181); assay: qHTS assay to identify small molecule antagonists of the peroxisome proliferator-activated receptor delta (PPARd) signaling pathway (AID 743215; active = well fitted inhibition curve with a large enough effect in the signal ratio in the repeat runs, not every such curve was filed as active; the % refers to the signal ratio;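 also: cells stimulated with agonist L165041 at 300 nM final during compound exposure; series mostly up to about 62 µM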)
Outline: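 Fluorescence from cleaved LiveBLAzer B/G FRET substrate (2 h, room temperature) reports PPARd-driven beta-lactamase in HEK293H UAS-bla cells. Cells had been treated 17 h at 37 C with compound plus 300 nM final L165041.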

[14] = target: Vitamin D3 receptor (Homo sapiens) (UniProt P11473); assay: qHTS assay to identify small molecule agonists of the vitamin D receptor (VDR) signaling pathway (AID 743222; calls by dose curve)
Vitamin D3 receptor (Homo sapiens), sequence (P11473 whole entry, looked up): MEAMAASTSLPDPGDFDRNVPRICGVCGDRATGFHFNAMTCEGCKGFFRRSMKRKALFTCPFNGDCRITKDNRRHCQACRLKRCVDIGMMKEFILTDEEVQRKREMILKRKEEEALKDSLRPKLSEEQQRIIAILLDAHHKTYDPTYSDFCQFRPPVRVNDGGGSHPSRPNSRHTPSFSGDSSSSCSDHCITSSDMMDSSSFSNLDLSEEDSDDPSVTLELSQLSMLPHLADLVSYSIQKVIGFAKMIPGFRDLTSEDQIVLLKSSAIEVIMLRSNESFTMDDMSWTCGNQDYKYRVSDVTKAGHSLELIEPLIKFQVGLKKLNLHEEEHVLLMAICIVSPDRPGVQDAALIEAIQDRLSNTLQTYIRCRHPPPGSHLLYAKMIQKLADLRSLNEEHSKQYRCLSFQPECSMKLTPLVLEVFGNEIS
Outline: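 Following 4 h attachment at 37C, VDR-bla cells (2,000 per well) received DMSO-dissolved compounds or controls. After 16 h incubation, LiveBLAzer B/G FRET substrate was added and fluorescence read 2 h later at room temperature.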

[15] = target: Peroxisome proliferator-activated receptor gamma (Homo sapiens) (UniProt P37231); assay: qHTS assay to identify small molecule agonists of the peroxisome proliferator-activated receptor gamma (PPARg) signaling pathway (AID 743094; active = well fitted activation curve with a large enough effect in the signal ratio in the repeat runs, not every such curve was filed as active; the % refers to the signal ratio)
Peroxisome proliferator-activated receptor gamma (Homo sapiens), sequence (P37231 whole entry, looked up): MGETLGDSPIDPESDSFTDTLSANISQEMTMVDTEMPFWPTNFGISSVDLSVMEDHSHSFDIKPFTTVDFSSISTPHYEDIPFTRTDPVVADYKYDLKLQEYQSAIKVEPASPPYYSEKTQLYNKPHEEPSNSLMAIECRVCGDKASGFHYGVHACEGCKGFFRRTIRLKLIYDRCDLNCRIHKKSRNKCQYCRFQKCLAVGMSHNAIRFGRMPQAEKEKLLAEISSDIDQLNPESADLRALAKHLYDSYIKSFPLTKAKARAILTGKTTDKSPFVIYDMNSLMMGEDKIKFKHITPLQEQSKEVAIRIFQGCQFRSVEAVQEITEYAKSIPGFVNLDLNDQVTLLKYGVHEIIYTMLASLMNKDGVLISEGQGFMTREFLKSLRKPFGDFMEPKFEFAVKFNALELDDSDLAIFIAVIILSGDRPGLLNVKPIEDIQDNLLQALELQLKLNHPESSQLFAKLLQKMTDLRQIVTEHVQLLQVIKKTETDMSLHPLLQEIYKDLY
Outline: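 Cell-based bla reporter, HEK293H background, PPARg-driven UAS. Pre-incubation 5 h, 37C, 5% CO2. Compound 17 h, 37C. Substrate 1 h RT; fluorescence.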

[16] = target: Peroxisome proliferator-activated receptor gamma (Homo sapiens) (UniProt P37231); assay: qHTS assay to identify small molecule antagonists of the peroxisome proliferator-activated receptor gamma (PPARg) signaling pathway (AID 743191; calls by dose curve; also: series mostly up to about 63 µM; nearly all actives have a fitted effect of over 30% in size)
Outline: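 Beta-lactamase reporter under UAS control in HEK293H PPARg-bla cells; compound treatment 17 h at 37C. Read-out: fluorescence intensity after 1 h room-temperature incubation with LiveBLAzer B/G FRET substrate.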

[17] = qHTS assay for small molecule activators of the heat shock response signaling pathway (AID 743210; active = well fitted activation curve with a large enough effect in the signal ratio in the repeat runs, with a control signal flat, not every such curve was filed as active; the % refers to the signal ratio;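 also: HeLa cells with beta-lactamase reporter driven by heat shock elements; series mostly up to about 63 µM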)
Outline: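 Fluorescence from a cleaved B/G FRET substrate (2.5 h, room temp) reports HSE-driven beta-lactamase in HeLa cells treated 5 h at 37 C with DMSO-dissolved compounds.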

[18] = target: Vitamin D3 receptor (Homo sapiens) (UniProt P11473); assay: qHTS assay to identify small molecule antagonists of the vitamin D receptor (VDR) signaling pathway (AID 743223; active = well fitted inhibition curve with a large enough effect in the signal ratio in the repeat runs, not every such curve was filed as active; the % refers to the signal ratio)
Outline: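 Beta-lactamase reporter read-out: FRET substrate fluorescence after 2 h at room temperature, following 16 h exposure of VDR-bla cells to test compound plus 3 nM (final) 1alpha,25-dihydroxyvitamin D3 agonist at 37C.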

[19] = target: Bile acid receptor (Homo sapiens) (UniProt Q96RI1); assay: qHTS assay to identify small molecule antagonists of the farnesoid-X-receptor (FXR) signaling pathway (AID 743217; active = well fitted inhibition curve with a large enough effect in the signal ratio in the repeat runs, not every such curve was filed as active; the % refers to the signal ratio)
Bile acid receptor (Homo sapiens), sequence (Q96RI1 whole entry, looked up): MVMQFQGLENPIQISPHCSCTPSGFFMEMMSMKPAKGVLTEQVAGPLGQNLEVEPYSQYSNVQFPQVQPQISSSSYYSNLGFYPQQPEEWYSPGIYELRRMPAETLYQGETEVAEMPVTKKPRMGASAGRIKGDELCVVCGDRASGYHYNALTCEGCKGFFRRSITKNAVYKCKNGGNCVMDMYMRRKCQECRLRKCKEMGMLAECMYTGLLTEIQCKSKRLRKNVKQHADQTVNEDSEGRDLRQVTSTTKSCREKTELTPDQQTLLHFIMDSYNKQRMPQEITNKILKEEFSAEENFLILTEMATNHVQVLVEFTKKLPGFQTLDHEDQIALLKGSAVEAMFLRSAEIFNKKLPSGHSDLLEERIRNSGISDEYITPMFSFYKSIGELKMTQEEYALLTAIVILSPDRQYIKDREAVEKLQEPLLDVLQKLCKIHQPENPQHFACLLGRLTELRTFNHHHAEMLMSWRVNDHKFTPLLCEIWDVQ
Outline: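 FRET fluorescence after 2 h room-temperature LiveBLAzer loading gives the readout. Prior step: FXR-bla HEK 293T cells, seeded and incubated 5 h, received test compounds plus 50 uM final CDCA for 16 h at 37 °C.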

[20] = target: Bile acid receptor (Homo sapiens) (UniProt Q96RI1); assay: qHTS assay to identify small molecule agonists of the farnesoid-X-receptor (FXR) signaling pathway (AID 743220; active = well fitted activation curve with a large enough effect in the signal ratio in the repeat runs, not every such curve was filed as active; the % refers to the signal ratio)
Outline: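 FXR-UAS-bla HEK 293T cells carrying a UAS-driven beta-lactamase reporter were plated for 5 h at 37C/5% CO2, then exposed to DMSO-dissolved Tox21 10K compounds for 16 h at 37C. A LiveBLAzer B/G FRET substrate was loaded for 2 h at room temperature before fluorescence reading.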

SMILES | Potency [1] | Potency [2] | Potency [3] | Potency [4] | Potency [5] | Potency [6] | Potency [7] | Potency [8] | Potency [9] | Potency [10] | Potency [11] | Potency [12] | Potency [13] | Potency [14] | Potency [15] | Potency [16] | Potency [17] | Potency [18] | Potency [19] | Potency [20]
C[C@@H]1CC(=O)NN=C1c1ccc(NN=C(C#N)C#N)cc1 | 26.6 µM (active) | 15 µM (active) | 26.6 µM (active) | inactive | inactive | inactive | inactive | inactive | inactive | inactive |  |  |  |  |  |  |  |  |  | 
CCOC(=O)c1ccc(C#Cc2ccc3c(c2)C(C)(C)CCS3)nc1 | inactive | inactive | inactive | inactive |  | inactive |  | inactive | inactive | inactive | 26.6 µM (active) |  |  |  |  |  |  |  |  | 
CCC1(CO)COCOC1 | inactive | inactive | inactive | inactive | inactive | inactive | inactive |  | inactive | inactive |  | inactive | inactive | inactive |  |  |  |  |  | 
CC(=O)c1ccc([N+](=O)[O-])cc1 | inactive | inactive |  | inactive | inactive | inactive |  | inactive | inactive | inactive | inactive | inactive | inactive | inactive | inactive | inactive | inactive | inactive |  | 
C=C1C[C@@]23CC[C@H]4[C@@](C)(CCC[C@@]4(C)C(=O)O[C@@H]4O[C@H](CO)[C@@H](O)[C@H](O)[C@H]4O)[C@@H]2CC[C@]1(O[C@@H]1O[C@H](CO)[C@@H](O)[C@H](O[C@@H]2O[C@H](CO)[C@@H](O)[C@H](O)[C@H]2O)[C@H]1O[C@@H]1O[C@H](CO)[C@@H](O)[C@H](O)[C@H]1O)C3 | inactive | inactive | inactive | inactive | inactive | inactive | inactive | inactive | inactive | inactive | inactive | inactive | inactive | inactive |  |  | inactive | inactive | inactive | inactive
CCOC(=O)c1ccccc1C(=C1C=C(Br)C(=O)C(Br)=C1)c1cc(Br)c(O)c(Br)c1 | inactive | inactive | inactive |  |  |  | inactive | inactive |  |  |  |  |  | inactive |  |  |  |  |  | 
O=c1[nH]c2ccc(Cl)cc2o1 | inactive | inactive | inactive | inactive |  | inactive | inactive | inactive | inactive | inactive |  | inactive | inactive | inactive |  |  | inactive |  |  | 
C/C=C/C=C/C=O | inactive | inactive | inactive |  | inactive |  | inactive |  | inactive | inactive |  | inactive |  | inactive |  | inactive | inactive |  |  | 
CC1CC(OC(=O)C(O)c2ccccc2)CC(C)(C)N1C (stereo unspecified) | inactive | inactive | inactive | inactive |  | inactive | inactive |  | inactive | inactive | inactive | inactive | inactive |  |  |  | inactive |  |  | 
CC1(CN2CCC(n3c(=O)[nH]c4ccccc43)CC2)OCc2ccccc2-n2cccc21 (stereo unspecified) | inactive | inactive | inactive |  |  | inactive |  |  |  | inactive |  |  | inactive |  |  |  | inactive | inactive |  | 
Clc1cc(Cl)nc(Cl)n1 | inactive | inactive | inactive | 49.6 µM (active) |  | inactive | inactive | inactive | inactive | inactive |  | inactive | inactive | inactive |  |  | inactive | inactive | inactive | inactive
CCC(OCCCOC)OC(C)=O (stereo unspecified) | inactive | inactive | inactive | inactive | inactive | inactive | inactive | inactive | inactive | inactive | inactive | inactive | inactive | inactive |  |  | inactive | inactive |  | 
CC(C)C=O | inactive | inactive | inactive | inactive | inactive | inactive | inactive | inactive | inactive | inactive | inactive |  |  | inactive |  |  |  | inactive |  | 
O=C1c2ccccc2C(=O)C1c1ccc(Br)cc1 | inactive | 11.9 µM (active) | inactive | inactive | inactive | inactive |  | inactive | inactive | inactive |  |  | inactive | inactive |  |  |  | inactive |  | 
CC(=O)OCC[N+](C)(C)C | inactive | inactive |  | inactive | inactive | inactive |  | inactive |  | inactive | inactive | inactive | inactive | inactive | inactive | inactive | inactive | inactive | inactive | inactive
CC(C)c1nc(CN(C)C(=O)N[C@H](C(=O)N[C@@H](Cc2ccccc2)C[C@H](O)[C@H](Cc2ccccc2)NC(=O)OCc2cncs2)C(C)C)cs1 | inactive and 23.7 µM (active) | inactive | inactive and 13.3 µM (active) | inactive | inactive | inactive | 29.8 µM (active) |  |  |  |  |  | inactive |  |  |  | inactive |  |  | inactive
CC1CC(C)C(=O)C1=O (stereo unspecified) | inactive | inactive |  | inactive | inactive | inactive | inactive | inactive | inactive | inactive | inactive | inactive | inactive |  | inactive | inactive | inactive |  |  | 
C=CCc1ccccc1OCC(O)CNC(C)C (stereo unspecified) | inactive | inactive | inactive | inactive | inactive | inactive | inactive | inactive | inactive | inactive |  | inactive | inactive | inactive |  |  | inactive | inactive |  | 
CC1(C)[C@H](C(=O)O)N2C(=O)C[C@H]2S1(=O)=O | inactive | inactive | inactive | inactive | inactive | inactive |  | inactive | inactive | inactive |  |  |  | inactive |  |  | inactive |  |  | inactive
O=C=Nc1ccc(Cl)c(Cl)c1 | inactive | 47.8 µM (active) | inactive | inactive | inactive | inactive |  |  | 30.4 µM (active) |  |  | inactive | inactive | inactive |  |  | inactive | inactive | inactive | inactive
OC[C@H]1O[C@@H](n2cnc3c(=S)nc[nH]c32)[C@H](O)[C@@H]1O | inactive | inactive | inactive | 3.76 µM (active) |  | inactive |  |  |  | 16.8 µM (active) | 3.35 µM (active) | inactive |  | inactive |  |  | inactive | inactive |  | inactive
CN1C(=O)OC(C)(C)C1=O | inactive | inactive | inactive | inactive | inactive | inactive | inactive | inactive | inactive | inactive | inactive | inactive | inactive |  |  |  | inactive |  |  | 
CCOC(=O)c1ccc(OCCN2C[C@H](O)[C@@H](O)[C@H](O)[C@H]2CO)cc1 | inactive | inactive | inactive |  |  | inactive | inactive | inactive | inactive | inactive | inactive | inactive | inactive | inactive |  | inactive | inactive | inactive |  | 
